# The list is not random: actives were taken first. Their share in the collection is about 10%.
# JMJD2A Tudor inh: inhibitors of human JMJD2A Tudor domain. AlphaScreen JMJD2A-Tudor / H3K4me3 peptide binding. Potency, µM (doses to about 114 µM), inactives show top-dose activity change, negative = inhibition, actives largely listed as inhibitors. 390,000 compounds, 4.4% hits. AID 504339; note: potency is the fitted concentration of half-maximal effect; % is set by controls: 0 for no effect and ±100 for the full control effect; nearly all actives have a fitted effect of over 50% in size
# CtBP-E1A inh: blocks the CtBP interaction with E1A. AID 651724. AlphaScreen GST-E1A/His-CtBP binding, 1536-well; hits give low values. activity change, % (concentration not given with the values). 340,000 compounds, 0.49% hits; in the data active = activity change below about -65%; inconclusive = mostly about -30% to -63%; note: % is set by controls: 0 for no effect and ±100 for the full control effect
#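 In 5 uL wells, 23 nL compound meets equimolar GST-E1A and His-CtBP (5X stock 125 nM each) for 2 h, 37 °C. Beads (5X, 50 ug/mL) then 1 h, 37 °C, dark.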
# Six1-Eya2 inh: Six1/Eya2 interaction inhibition. Q15475+O00167. 360,000 compounds, 0.56% hits. AlphaScreen GST-Six1/His-Eya2 binding, biochemical; hits give low values. activity change, % (concentration not given with the values); in the data active = activity change below about -65%; inconclusive = mostly about -30% to -63%; note: % is set by controls: 0 for no effect and ±100 for the full control effect
#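 Compounds are tested against tagged Six1 and Eya2 proteins bridged by glutathione donor and nickel acceptor beads; after a one-hour incubation at 37 °C without light, AlphaScreen emission is recorded.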
# HP1b chromo inh: HP1-beta chromodomain-methylated histone interaction inhibition; AlphaScreen HP1-beta / biotin-H3K9me3 peptide binding; 390,000 compounds, 0.56% hits; Potency, µM (series often up to 114 µM), without a hit: at the top dose activity change, negative = inhibition, usual class: inhibitors; note: potency is the fitted concentration of half-maximal effect; nearly all actives have a fitted effect of over 70% in size
#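 AlphaScreen: HP1-beta (50 nM) preformed 30 min with biotin-H3(1-18)K9me3 peptide (50 nM) in PBS pH 7.4, 0.01% Tween-20. Compound added for 30 min at RT, then streptavidin donor/nickel chelate acceptor beads (10 ug/mL) for 30 min.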
# BAZ2B inh: inhibitors of human BAZ2B bromodomain | AlphaScreen BAZ2B-H3K14Ac peptide displacement | AID 504333 | 360,000 compounds, 4.4% hits | Potency, µM (series often up to 114 µM), for the others: at the highest dose activity change, negative = inhibition, usual class: inhibitors; note: potency is the fitted concentration of half-maximal effect; % is set by controls: 0 for no effect and ±100 for the full control effect; nearly all actives have a fitted effect of over 60% in size
#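 Compounds, titrated to a top concentration of 110 uM, were incubated 30 min at room temperature with preformed BAZ2B/acetyl-K14 H3 peptide complex (50 nM each). Proximity signal was measured by AlphaScreen after 20 min with beads.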
# G9a inh: G9a (human) methyltransferase inhibition. Q96KQ7. G9a H3K9 monomethylation, AlphaScreen, 2 h. Potency, µM (doses to about 102 µM), inactives show at the top dose activity, negative = inhibition, usual class: inhibitors. 350,000 compounds, 8.8% hits; note: potency is the fitted concentration of half-maximal effect; % is set by controls: 0 for no effect and ±100 for the full control effect; nearly all actives have a fitted effect of over 75% in size
#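 Methyltransferase reactions run at room temperature for 2 h (20 nM enzyme, 500 nM biotin-H3K9 peptide, 20 uM SAM) after a 15 min compound preincubation; product detected by AlphaScreen beads and anti-H3K9me1 antibody.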
# Starred values were filed as active, the others as inactive; ? = inconclusive; · = not tested or not shown; [ ] = another dose, or the depositor's remark. Unless noted, calls come from the whole dose curve; as a rule, active = well fitted inhibition curve with a large enough effect; inconclusive = small, poorly fitted or top-dose-only effect; inactive = no such curve, though single readings can be large or run the other way.
SMILES,JMJD2A Tudor inh,CtBP-E1A inh,Six1-Eya2 inh,HP1b chromo inh,BAZ2B inh,G9a inh
Cc1cc(NC(=O)Cc2cccs2)no1,18µM*,-2,-16,?,45µM*,?
O=C(COC(=O)CCN1C(=O)/C(=C\C=C\c2ccccc2)SC1=S)Nc1cc(F)ccc1F,40µM*,-12,-21,?,20µM*,?
Cc1ccc(OCCN2CCCCCC2)c(C)c1,-23%,-5,4,8%,-6%,-1%[12.7 µM]
CCOC(=O)c1c[nH]c2c([N+](=O)[O-])cc(OC)cc2c1=O,-19%,?,?,20%,·,·
CCOc1cc(C2C(C(=O)OC)=C(C)NC3=C2C(=O)c2ccccc23)cc(Br)c1OCC (stereo unspecified),13µM*,·,·,-26%,10µM*,10µM*
C/C(=N/NC(=O)c1cc(-c2cccc([N+](=O)[O-])c2)n[nH]1)c1cccc(O)c1,-15%,·,-19,22%,4%,·
O=C(COC(=O)c1ccc2ncsc2c1)NC(=O)c1ccccc1,25µM*,-4,7,-9%,79µM*,?
Cc1cccc(CN2CCN([C@@H](c3ccccc3)c3ccc(Cl)cc3)CC2)c1,·,·,·,·,·,-2%[21.5 µM]
O=C(C=Cc1ccco1)c1cc(Cl)ccc1O,22µM*,4,3,50µM*,·,·
COc1cc(/C=C2\SC(=S)N(NC(=O)c3ccccc3OC)C2=O)ccc1O,?,?,?,25µM*,20µM*,16µM*
N#Cc1c(SCC(=O)Nc2ccc(Cl)cc2Cl)sc2c(O)cc(=O)[nH]c12,-19%,-24,-13,22%,-30%,?
COC(=O)c1ccccc1NC(=O)c1ccc2c(c1)CCN2S(C)(=O)=O,-14%,·,·,40%,6%,-1%[59 µM]
O=C(NCc1ccccc1)C(=O)NCC1COc2ccccc2O1 (stereo unspecified),-3%,4,-1,45%,0%,-3%[59 µM]
COc1ccc(CCNC(=O)COC(=O)c2ccccc2NCCO)cc1OC,?,6,3,-3%,-7%,50µM*
Cc1ccc(N(CC(=O)NC2CCCCC2)C(=O)Cn2nnc(-c3ccc(C)o3)n2)cc1,-33%,6,2,6%,-17%,-34%
COc1ccc(CN=Cc2[nH]c3ccc(Br)c(Cl)c3c2O)cc1,?,-4,-1,?,45µM*,4µM*
CCn1c(=O)c(C(=O)CN(C)Cc2ccc(F)cc2)c(N)n(Cc2ccccc2)c1=O,-16%,0,14,4%,-10%,2%
Cc1ccc(OC(=O)c2cccc([N+](=O)[O-])c2)c(-n2nc3ccccc3n2)c1,-19%,-20,11,17%,-6%,21%[59 µM]
CCN(CC)S(=O)(=O)c1ccc(N2CCCC2)c(NC(=O)CC(C)(C)C)c1,-15%,5,8,3%,18%,·
CCOC(=O)C1=C(O)C(=O)N(c2ccc(S(N)(=O)=O)cc2)C1c1cccc([N+](=O)[O-])c1 (stereo unspecified),-21%,4,-4,20%,-22%,?
Cc1cc(C)cc(C(=O)NCC(=O)OCC(=O)N2c3ccccc3NC(=O)C2(C)C)c1,-1%,9,6,32%,45µM*,-46%[59 µM]
Cc1ccc(C2N(c3ccc(F)cc3)C(=O)C3CCCN32)cc1 (stereo unspecified),-4%,-1,-1,50%,-3%,?
CN(C)CCCN(C(=O)c1ccc2ccccc2c1)c1nc2cc3c(cc2s1)OCO3,?,?,?,4%,?,?
OC(CNCC(c1ccco1)N1CCCCC1)c1ccccc1 (stereo unspecified),1.1µM*,-2,4,-56%,50µM*,2.2µM*
Cc1cc(C(=O)C(C)Sc2cccc[n+]2[O-])c(C)n1-c1ccc(Cl)cc1 (stereo unspecified),-33%,8,-21,-14%,-37%,40µM*

# Assay outcomes deposited in PubChem BioAssay by National Center for Advancing Translational Sciences (NCATS).
